Source: PubChem BioAssay (National Center for Advancing Translational Sciences (NCATS))
A selection: hits, their analogues and other compounds. The true share with any hit is near 2.2%.
BRCA1 expr act: qHTS Assay to Identify Small Molecule Activators of BRCA1 Expression | MCF7-BRCA1-FFLuc reporter, luminescence, 48 h; response scale: scaled: vehicle 0%, 10 µM genistein 100% | Potency, µM (titrated, usually from 46.1 µM), for inactives: top-dose activation, actives largely listed as activators | 380,000 compounds, 1.1% hits | AID 624202, 2012; note: potency is the fitted concentration of half-maximal effect; nearly all actives have a fitted effect of over 80% in size
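Compounds are tested at multiple concentrations on MCF7 BRCA1-luciferase reporter cells seeded at 2000 per well; after 48 h, a single luminescence end-point is taken and curves fitted to the normalized data.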
IL2 activator: qHTS of IL-2 Activators | IL-2 activation reporter assay, cell-based qHTS; stimulated with anti-CD3/CD4/CD28 beads; in transgenic mouse T cells | AID 652025, 2013 | activation, % (series mostly up to about 46 µM) | 360,000 compounds, 0.065% hits; in the data active = activation above about 50%; inconclusive = mostly about 30% to 49%; note: 0% is about no effect
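Using fluorescent plate cytometry, EGFP and DsRed are detected in transgenic mouse T cells stimulated 18 h at 37 degrees C with antibody-coated beads after 60 min compound pretreatment.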
mIDH1 inhibitor: qHTS for Inhibitors of mutant isocitrate dehydrogenase 1 (IDH1): qHTS. IDH1-R132H enzyme, NADPH consumption, diaphorase/resazurin fluorescence. Isocitrate dehydrogenase [NADP] cytoplasmic (Homo sapiens), O75874. 390,000 compounds, 0.093% hits. Potency, µM (top dose mostly 76.6 µM), inactives show at the top dose activity change, negative = inhibition, hits mostly inhibitors. AID 602179, 2012; note: potency is the fitted concentration of half-maximal effect; % is set by controls: 0 for no effect and ±100 for the full control effect; nearly all actives have a fitted effect of over 65% in size
Target sequence (O75874 whole entry R132H, stated change not applied): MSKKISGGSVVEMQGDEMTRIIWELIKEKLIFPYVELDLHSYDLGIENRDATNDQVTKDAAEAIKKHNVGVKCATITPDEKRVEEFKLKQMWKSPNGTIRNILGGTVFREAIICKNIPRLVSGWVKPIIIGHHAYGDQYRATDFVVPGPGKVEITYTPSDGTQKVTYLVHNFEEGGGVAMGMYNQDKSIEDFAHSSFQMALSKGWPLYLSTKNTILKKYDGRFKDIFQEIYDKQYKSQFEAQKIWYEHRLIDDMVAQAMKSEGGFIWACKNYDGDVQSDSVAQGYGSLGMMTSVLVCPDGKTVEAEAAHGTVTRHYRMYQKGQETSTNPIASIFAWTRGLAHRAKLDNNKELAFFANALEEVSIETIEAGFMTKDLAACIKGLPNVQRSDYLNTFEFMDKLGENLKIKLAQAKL
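IDH1-R132H (0.5 ug/mL) preincubated 30 min with compound, then NADPH (0.016 mM) and alpha-KG (2 mM) added; 80 min at RT, pH 7.5. Remaining NADPH coupled via diaphorase/resazurin to fluorescence (540/590 nm); concentration-response curves normalized to no-enzyme control.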
rTrxR1 inhibitor: qHTS Assay for Inhibitors of Mammalian Selenoprotein Thioredoxin Reductase 1 (TrxR1): qHTS; recombinant rTrxR1, NADPH fluorescence consumption, selenite substrate; Potency, µM (titrated, usually from 114 µM), for inactives: at the highest dose activity change, negative = inhibition, actives largely listed as inhibitors; 390,000 compounds, 1% hits; AID 588453, 2011; note: potency is the fitted concentration of half-maximal effect; % is set by controls: 0 for no effect and ±100 for the full control effect; nearly all actives have a fitted effect of over 65% in size
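Rat TrxR1 (90 nM in the dispensed reagent) was pre-reduced with 400 uM NADPH for 5 min at room temperature, then incubated with compound for 15 min. After 400 uM selenite was added, NADPH fluorescence (Ex 340/Em 450 nm) was followed for 8 min.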
TrxR1 substrate: qHTS Assay for Substrates of Mammalian Selenoprotein Thioredoxin Reductase 1 (TrxR1): qHTS | purified TrxR1 substrate turnover, NADPH consumption readout | Potency, µM (titrated, usually from 114 µM), for inactives: at the top dose activity change, negative = substrate turnover | Thioredoxin reductase 1, cytoplasmic (Rattus norvegicus), O89049 | 390,000 compounds, 0.01% hits; note: potency is the fitted concentration of half-maximal effect; % is set by controls: 0 for no effect and ±100 for the full control effect; nearly all actives have a fitted effect of over 50% in size
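Rat TrxR1, dispensed at 90 nM, was prereduced with 400 uM NADPH (final) for 5 min at ~22 deg C, then incubated with compound 15 min before 400 uM selenite. A first-read NADPH fluorescence drop versus no-compound background flagged substrates.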
Giardia kill: Small Molecules that selectively kill Giardia lamblia: qHTS; activity change, % at 7.66 µM, hits read low; Giardia lamblia trophozoite viability; AID 540267, 2011; 340,000 compounds, 0.15% hits; in the data active = activity change below about -80%; inconclusive = between about -30% and that limit;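 note: parasites exposed to compound for two days anaerobically before the ATP read; % is set by controls: 0 for no effect and ±100 for the full control effect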
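Giardia lamblia trophozoites (100 cells/well) were incubated with compounds for 48 h at 37 deg C under anaerobic conditions. Viability was read as ATP content by one-step luminescence after 15-30 min at room temperature.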
* marks the source's active call; other numbers are inactive results; ? = inconclusive; / = no result given; [ ] = another dose, or the depositor's remark. Unless noted, calls come from the whole dose curve; as a rule, active = well fitted curve in the direction sought with a large enough effect; inconclusive = small, poorly fitted or top-dose-only effect, or another doubt; inactive = no such curve, though single readings can be large; an effect the other way counts as inactive or inconclusive.

SMILES | BRCA1 expr act | IL2 activator | mIDH1 inhibitor | rTrxR1 inhibitor | TrxR1 substrate | Giardia kill
COc1ccc2cc(-c3ccon3)ccc2c1 | 10µM* | 1 | 6% | 6% | 11% | 16
O=C(CNC(=O)C(c1ccccc1)c1ccccc1)OCC(=O)c1cccc2ccccc12 | 3% | / | / | 2% | -8%[0.0914 µM] | -24
O=C1C(=O)N(CCN2CCOCC2)C(c2ccccn2)/C1=C(/O)c1ccccc1 (stereo not given) | -21% | -2 | 9% | 18µM* | -5% | 9
O=S(=O)(CCSc1ccccn1)c1nc2ccccc2s1 | -54% | -2 | 6% | 14µM* | -3% | -6
CCCC(=O)NC1=C(Cl)C(=O)c2ccccc2C1=O | -96% | -4 | 22% | 0.4µM* | 1%[11.4 µM] | -13
CCOC(=O)c1[nH]c2ccccc2c1NC(=O)c1cc(OC)cc(OC)c1 | -4% | / | -10% | 18% | 17% | /
COCCNC(=O)c1nn(-c2ccc(Cl)cc2)nc1CO | / | / | -5% | 28% | 48% | /
CC(=O)N1c2ccccc2C(=O)C1N1CCN(c2cccc(Cl)c2)CC1 (stereo not given) | / | / | 0% | 9%[57.1 µM] | 1%[57.1 µM] | /
Cc1cc(C)c(NC(=O)Cn2nnc(-c3nc(-c4ccncc4)no3)c2N)c(C)c1 | / | / | / | 20% | 1% | /
CC(C)NS(=O)(=O)c1cc(C(F)(F)F)ccc1/C=C/C(=O)O | / | / | / | ? | 2% | /
CCc1nc2oc3ccccc3c(=O)c2cc1C(=O)OC | 3.2µM* | 0 | 5% | 7%[57.1 µM] | 12%[57.1 µM] | 16
CCC(Cn1nnc2ccccc2c1=O)NC(=O)Nc1ccccc1OC (stereo not given) | -7% | / | 19% | 26% | 8% | /
COc1cc2c(cc1OC)C(C1C(=O)CCCC1=O)N(C(=O)CCl)CC2 (stereo not given) | 0% | 0 | -3% | -6% | 23% | -23
Cn1c2ccccc2c(=O)c2cc(C#CC3(O)CCCCC3)ccc21 | 0% | 0 | 26% | 115% | 54% | ?
CCOC(=O)N1CCc2c(sc3c2c(=O)n(Cc2ccccc2)c(=O)n3CC(=O)Nc2ccccc2F)C1 | / | / | 0% | 9% | -4% | /
Oc1ccc(NCc2ccccc2OCc2ccccc2F)cc1 | -65% | 0 | 12% | ? | -2% | -6
CC1CCN(c2ccc(-c3cccc(NC(=O)C(F)(F)F)c3)nn2)CC1 | -22% | -2 | -3% | 15% | -3% | -84*
COc1ccc(C(=O)/C=C/C(=O)N(CC(=O)NCCC(C)C)Cc2cccs2)c(O)c1 | -49% | -1 | 3% | 2.8µM* | -5% | -14
COc1ccc(C2=NC(c3ccccc3)=Nc3ccc(C)cc3N2)cc1 | / | / | / | 9% | -5% | /
COc1ccc(C(=O)CSc2nnc(-c3ccco3)c(-c3ccco3)n2)cc1 | -22% | -4 | -5% | 8.9µM* | -8% | -5
Nc1cccc(C(=O)OCC(=O)c2ccccc2)c1 | 7.9µM* | 1 | 10% | -10%[11.4 µM] | -7%[11.4 µM] | -13
OC[C@H]1O[C@@H](c2nc(-c3ccc(Br)cc3)no2)C[C@@H]1O | 7.9µM* | 0 | / | / | / | /
Cc1cc(F)ccc1NC(=O)CCS(=O)(=O)c1ccc2c(c1)NC(=O)CO2 | 6% | / | 5% | 27% | 2%[11.4 µM] | /
O=C(CSc1nc2ccc(Cl)cc2[nH]1)N1CCN(C(=O)c2ccco2)CC1 | -11% | 0 | 2% | 16µM* | 6% | -6
O=C(C=Cc1ccco1)c1ccco1 | 6% | 1 | 0% | 14µM* | 13%[57.1 µM] | -14
SMILES | BRCA1 expr act | IL2 activator | mIDH1 inhibitor | rTrxR1 inhibitor | TrxR1 substrate | Giardia kill
Cc1ccc(/C=N/n2nnnc2N)cc1 | 6.3µM* | 0 | 0% | 13% | 7% | ?
COc1ccc(CNC(=O)/C=C/c2ccccc2[N+](=O)[O-])cc1 | 27% | 1 | -12% | 22% | 0% | -6
COc1ccc(-c2cc(C(=O)Nc3c(Cl)cc(Cl)cc3Cl)c3ccccc3n2)cc1OC | -48% | -4 | -1% | 79µM* | 129% | 1
Cc1ccc(C(=O)Nc2nnc(S(=O)(=O)N3CCCc4ccccc43)s2)cc1 | / | / | 7% | 24% | 14%[11.4 µM] | /
Cc1ccc(NC(=O)CCCN2C(=S)NC(C)(C)CC2C)cc1 (stereo not given) | -1% | 0 | 2% | -29%[57.1 µM] | -6%[57.1 µM] | -27
COc1ccc(N(C(=O)c2cccnc2)S(=O)(=O)c2cccc([N+](=O)[O-])c2)cc1 | -45% | 0 | 0% | -16%[57.1 µM] | 0%[57.1 µM] | -21
Fc1ccc(-c2cn3cc(Cc4ccccc4)sc3n2)cc1 | / | / | 5% | -3% | -5% | /
COc1cc(/C=C/c2nc3ccccc3c(=O)[nH]2)ccc1OC(F)F | 3.2µM* | -3 | 9% | 8% | 15% | -28
O=C(Nc1ccc(F)cc1Cl)C1Cc2ccccc2N1C(=O)c1ccccc1 (stereo not given) | / | / | 16% | 10%[57.1 µM] | 1%[57.1 µM] | /
CCN(CC)c1ccc(C(=C2C=CC(=[N+](CC)CC)C=C2)c2ccccc2)cc1 | -85% | 0 | 13% | 40µM* | -10% | 1
Cc1nc2c(C(=O)NCc3ccccc3Cl)cnn2c(C)c1Cc1c(F)cccc1Cl | / | / | 6% | 11%[57.1 µM] | 0%[57.1 µM] | /
COc1ccc(/C(C#N)=C/c2ccccn2)cc1 | 2.8µM* | -2 | 0% | 10%[2.29 µM] | 19%[57.1 µM] | -7
Cc1ccc(NCCC(=O)c2cccc([N+](=O)[O-])c2)c(C)c1 | 3% | -4 | -1% | 3.2µM* | 2%[57.1 µM] | -4
O=c1[nH]c2ccccc2nc1/C=C(\O)c1cccs1 | 66% | 148* | 7% | 4%[57.1 µM] | -2%[57.1 µM] | 5
CN(C)/N=C/c1ccc(Sc2ccc([N+](=O)[O-])cc2[N+](=O)[O-])o1 | -22% | 1 | 12% | 50µM* | -5% | -5
O=C(CN1CCN(c2ccc(F)cc2)CC1)c1ccc2c(c1)OCO2 | 5% | -1 | 3% | 25µM* | 4% | -6
Cc1cc(=O)[nH]c(N/N=C/C=C/c2ccccc2)n1 | 11% | -1 | -4% | 1% | -9% | 4
COc1ccc(C#Cc2c(-c3ccccc3)n(-c3ccccc3)c3ccc(CO)cc23)cc1 | -65% | -3 | -9% | 35µM* | 128% | -24
CC[n+]1c(/C=C/C=C2/N(C)c3ccccc3C2(C)C)sc2ccccc21 | / | / | / | 8%[57.1 µM] | 8%[57.1 µM] | /
CCSc1nnc(NC(=O)c2csc(C)c2)s1 | 5µM* | -1 | 14% | 15% | 11% | -20
COc1ccc(C=C2C(=O)OC(C)(C)OC2=O)cc1OC | -2% | -1 | 16% | ? | 5%[57.1 µM] | 4
